This passage reports max response, outcome and Potency results from PubChem BioAssay (NCATS).

The test system of test [1] is CRL-7250. Description: Cytotoxic Profiling of Annotated Libraries Using Quantitative High-Throughput Screening (AID 1296008). Further: nearly all actives have a fitted effect of over 60% in size. The note with it: Five cell lines viability, CellTiter-Glo ATP luminescence, 48-72 h; max response: active compounds read low. In short, it runs like this:
(§1)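 Cytotoxicity was measured as CellTiter-Glo ATP luminescence, read after 10 min at room temperature. Compound treatment of the cells lasted 48 or 72 hr at 37 degrees Celsius in a qHTS format.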
(In general: Cellular ATP, detected with luciferase, serves as a proxy for viable cell number.)

For test [2], the system named is HaCat. The description is as above. The note with it: Five cell lines viability, CellTiter-Glo ATP luminescence, 48-72 h; max response: active compounds read low. In short, it runs like this:
as §1

Another test concerns NIH3T3. The test is described as above. The note with it: Five cell lines viability, CellTiter-Glo ATP luminescence, 48-72 h; max response: active compounds read low. The method, boiled down:
as §1

Test [3] relates to HACAT. Description: qHTS assay to identify novel small-molecules to repurpose for Merkel cell carcinoma treatment (AID 1296009). Further: nearly all actives have a fitted effect of over 60% in size. The note with it: MCC and control cell lines, CellTiter-Glo viability, 72 h; at 44.8 µM (top of the series) unless noted. The method, boiled down: (§2)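 72 hr, 37 degree celsius; NPC 8-pt / MIPE 11-pt dose response; compound pinned in DMSO; CellTiter-Glo, 10 min RT, luminescence; normalized to no-cell and DMSO controls.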

The next test deals with MCC-13. Described as above. The note with it: MCC and control cell lines, CellTiter-Glo viability, 72 h; series mostly up to 46 µM. In short, it runs like this:
as §2

For a further test, the system named is MCC-26. Described as above. The note with it: MCC and control cell lines, CellTiter-Glo viability, 72 h; series mostly up to 46 µM. In short, it runs like this: as §2
The test system of another test is MKL-1. The test is described as above. The note with it: MCC and control cell lines, CellTiter-Glo viability, 72 h; series mostly up to 46 µM. In short, it runs like this: as §2
The test system of the next test is UISO. The description is as above. The note with it: MCC and control cell lines, CellTiter-Glo viability, 72 h; series mostly up to 46 µM. In short, it runs like this:
as §2

The subject of a further test is C33A. In words: Primary qHTS to identify gynecologic anti-cancer compounds using libraries of approved drugs and bioactive compounds (AID 1345084). Further: nearly all actives have a fitted effect of over 55% in size. The note with it: Gynecologic cancer cell panel viability, ATPlite luminescence, 48 h; series mostly up to 57.5 µM. In short, it runs like this:
(§3)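 48 h compound exposure at 37 C, 5% CO2; five-point qHTS. ATPlite luminescence readout of cell ATP.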
In general terms: Quantitative high-throughput screening tests each substance at several concentrations.

The next test has as its system CASKI. Described as above. The note with it: Gynecologic cancer cell panel viability, ATPlite luminescence, 48 h; series mostly up to 57.5 µM. In short, it runs like this: as §3
The test system of the next test is Es-2. The description is as above. The note with it: Gynecologic cancer cell panel viability, ATPlite luminescence, 48 h; series mostly up to 57.5 µM. In short, it runs like this:
as §3

A further test concerns HeLa. The description is as above. The note with it: Gynecologic cancer cell panel viability, ATPlite luminescence, 48 h; series mostly up to 57.5 µM. In short, it runs like this: as §3
A further test has as its system KB-3-1. In words: Cytotoxic Profiling of Annotated Libraries Using Quantitative High-Throughput Screening (AID 1296008). Further: nearly all actives have a fitted effect of over 60% in size. The note with it: Five cell lines viability, CellTiter-Glo ATP luminescence, 48-72 h; max response: active compounds read low. The method, boiled down: as §1
The next test concerns MKL-2. In words: qHTS assay to identify novel small-molecules to repurpose for Merkel cell carcinoma treatment (AID 1296009). Further: nearly all actives have a fitted effect of over 60% in size. The note with it: MCC and control cell lines, CellTiter-Glo viability, 72 h; series mostly up to 46 µM. The method, boiled down:
as §2

Another test concerns HEK293. In words: Cytotoxic Profiling of Annotated Libraries Using Quantitative High-Throughput Screening (AID 1296008). Further: nearly all actives have a fitted effect of over 60% in size. The note with it: Five cell lines viability, CellTiter-Glo ATP luminescence, 48-72 h; max response: active compounds read low. In short, it runs like this: as §1
The test system of another test is WaGa. Description: qHTS assay to identify novel small-molecules to repurpose for Merkel cell carcinoma treatment (AID 1296009). Further: nearly all actives have a fitted effect of over 60% in size. The note with it: MCC and control cell lines, CellTiter-Glo viability, 72 h; series mostly up to 46 µM. The method, boiled down: as §2
For a further test, the system named is CAOV3. Description: Primary qHTS to identify gynecologic anti-cancer compounds using libraries of approved drugs and bioactive compounds (AID 1345084). Further: nearly all actives have a fitted effect of over 55% in size. The note with it: Gynecologic cancer cell panel viability, ATPlite luminescence, 48 h; series mostly up to 57.5 µM. In short, it runs like this:
as §3

For test [4], the system named is CRL-7250. In words: qHTS assay to identify novel small-molecules to repurpose for Merkel cell carcinoma treatment (AID 1296009). Further: nearly all actives have a fitted effect of over 60% in size. The note with it: MCC and control cell lines, CellTiter-Glo viability, 72 h; at 44.8 µM (top of the series) unless noted. The method, boiled down:
as §2

Molecules are shown by their SMILES. Results filed as inconclusive are left out. Values without a mark were called inactive. The source made the active and inactive calls. The call rests on the fitted dose curve; in most records, active means well fitted curve in the direction sought with a large enough effect; inconclusive means small, poorly fitted or top-dose-only effect, or another doubt; inactive means no such curve, though single readings can be large; an effect the other way counts as inactive or inconclusive.
On the % scale 0 is the no-effect control and ±100 the full control effect; potency means the concentration at half of the fitted maximal effect.

On to `CN1CCC(N(Cc2ccccc2)c2ccccc2)CC1`, for which the max response in the test with CRL-7250 [1] is -21.6%; in the test on NIH3T3 it was -20.5%. The molecule was called inactive in the test on HaCat [2] and in the test with HACAT [3]. For the same molecule, the Potency result in the test on MCC-13, in the test on MCC-26, in the test on MKL-1, in the test on UISO, with C33A and with CASKI was “inactive” in each case. Also, the Potency result in the test with Es-2 and in the test on HeLa was “inactive” throughout.

As for `C[C@]12C=CC(=O)C=C1CC[C@@H]1[C@@H]2CC[C@@]2(C)[C@H]1CC[C@]2(C)O`, the max response was -25.8% with CRL-7250 [1], -43.5% with HaCat [2], -13.2% in the test with KB-3-1 and -13.6% in the test with NIH3T3. Further, the Potency result with MCC-13, with MCC-26, in the test on MKL-1, with MKL-2, in the test on C33A and in the test on CASKI was “inactive” each time. For the same molecule, the Potency result in the test on Es-2 and in the test on HeLa was “inactive” each time.

Turning to `CCC(=O)O[C@H]1CC[C@H]2[C@@H]3CCC4=CC(=O)CC[C@]4(C)[C@H]3CC[C@]12C`, the molecule was classed as inactive with HaCat [2] and with HACAT [3]. Further, the max response was -26.4% with KB-3-1 and 0.89% in the test on NIH3T3. Moreover, the Potency result with MCC-13, in the test on MCC-26, in the test with MKL-1, with MKL-2, in the test on UISO and in the test on C33A was “inactive” in each case. In addition, the Potency result in the test with CASKI and in the test with Es-2 was “inactive” throughout. The Potency in the test on HeLa was 3.55 µM (active).

As for `CC1=C2[C@H]3OC(=O)[C@@H](C)[C@@H]3CC[C@@]2(C)C=CC1=O`, the results for the max response in the test on HEK293, in the test on KB-3-1 and in the test with NIH3T3 were -1.89%, 27.1% and -1.04%, respectively. In addition, the molecule was called inactive in the test on HaCat [2] and in the test with HACAT [3]. In addition, the Potency result with MCC-13, in the test with MCC-26, in the test with MKL-1, in the test on MKL-2, in the test with UISO and with WaGa was “inactive” each time. Besides, the Potency entry in the test with C33A, in the test with CAOV3, in the test with CASKI, in the test on Es-2 and in the test on HeLa was “inactive” in each case.

In the case of `C[C@H](CN1CCOCC1)C(C(=O)N1CCCC1)(c1ccccc1)c1ccccc1`, the max response in the test on CRL-7250 [1] is -21.1%; with HaCat [2], -13.3%; in the test with KB-3-1 it was 1.9%; with NIH3T3, -7.32%. In addition, the Potency entry with MCC-13, in the test on MCC-26, in the test with MKL-1, with MKL-2, in the test with C33A and in the test on CAOV3 was “inactive” in each case. In addition, the Potency result in the test with CASKI, with Es-2 and in the test on HeLa was “inactive” throughout.

For `C#C[C@]1(O)C=C[C@H]2[C@@H]3CCC4=CC(=O)CC[C@@H]4[C@H]3CC[C@@]21CC`, the max response in the test with CRL-7250 [1] is 0.605%; with KB-3-1, -9.68%. For the same molecule, the result in the test with HaCat [2] and in the test on HACAT [3] was inactive. For the same molecule, the Potency entry with MCC-13, with MCC-26, with MKL-1, with MKL-2, in the test on UISO and in the test on WaGa was “inactive” throughout. The Potency result in the test on C33A, in the test with CASKI and with Es-2 was “inactive” in each case. Further, the Potency in the test with HeLa was 12.6 µM (active).

`CC(CC(C#N)(c1ccccc1)c1ccccc1)N(C)C` (centres undefined): the values for the Potency in the test on HEK293 and in the test with WaGa were 24.3 µM (active) and 43.3 µM (active), respectively. In addition, the max response is -5.96% with HaCat [2], -8.06% in the test with KB-3-1 and -12.2% with NIH3T3. Further, the Potency entry with MCC-26, in the test with MKL-1, with C33A, in the test with CAOV3, in the test on CASKI and with Es-2 was “inactive” throughout. In addition, the Potency result in the test on HeLa was “inactive”.

In the case of `C[C@H](O)C(=O)Nc1c(I)c(C(=O)NC(CO)CO)c(I)c(C(=O)NC(CO)CO)c1I`, in the test with CRL-7250 [4], the molecule was classed as inactive.

For `Clc1ccc(C(Cn2ccnc2)OCc2ccc(Sc3ccccc3)cc2)c(Cl)c1` (centres undefined), the result in the test on CRL-7250 [4] was inactive.

In the case of `CCCc1cc(C(N)=S)ccn1`, the molecule was classed as inactive in the test with CRL-7250 [4].

With `O=C(CCl)c1ccc(Cl)cc1Cl`, the molecule was called inactive in the test with HaCat [2] and in the test with HACAT [3]. Also, the max response with NIH3T3 is -36.1%. For the same molecule, the Potency result in the test with MCC-13, in the test on MCC-26, in the test on UISO, with C33A, with CAOV3 and with CASKI was “inactive” each time. Further, the Potency entry with Es-2 and in the test on HeLa was “inactive” throughout.

With `CCN(CCCCOC(=O)c1ccc(OC)c(OC)c1)C(C)Cc1ccc(OC)cc1` (centres undefined), in the test with CRL-7250 [4], the result was inactive.

With `C#C[C@]1(O)CC[C@H]2[C@@H]3CCC4=CC(=O)CCC4=C3C=C[C@@]21CC`, the outcome in the test on HaCat [2] and with HACAT [3] was inactive. Further, the max response with NIH3T3 is -4.44%. The Potency entry with MCC-13, with MCC-26, in the test on MKL-1, in the test on C33A, in the test on CAOV3 and in the test on CASKI was “inactive” in each case. Further, the Potency result with Es-2 and with HeLa was “inactive” in each case.

Take `O=C(O)Cc1ccc2c(c1)C(=O)c1ccccc1CO2`: the result in the test on CRL-7250 [4] was inactive.

On to `C=C1C(=C/C=C2\CCC[C@]3(C)[C@@H]([C@H](C)/C=C/[C@@H](O)C4CC4)CC[C@@H]23)C[C@@H](O)C[C@@H]1O`, for which the outcome with CRL-7250 [4] was inactive.

Consider `CN(C)CCOc1ccccc1Cc1ccccc1`, for which the molecule was called inactive in the test with CRL-7250 [4].

Regarding `O=S1(=O)OC(c2ccc(O)cc2)(c2ccc(O)cc2)c2ccccc21`, the result with CRL-7250 [4] was inactive.

As to `COc1ccc(CN2CCN(C(c3ccc(F)cc3)c3ccc(F)cc3)CC2)c(OC)c1OC`, in the test on CRL-7250 [4], the call was inactive.

On to `C=C1c2cccc(O)c2C(O)=C2C(=O)[C@]3(O)C(O)=C(C(N)=O)C(=O)[C@@H](N(C)C)[C@@H]3[C@@H](O)[C@H]12`, for which the molecule was classed as inactive with CRL-7250 [4].
